Screening results from PubChem.
In the library only some 2.3% were active in any assay of this set; here they are far more common.
BCLXL inh: inhibitors of human Bcl-xL; hit rate 0.7% among 320,000; Q07817; GST-Bcl-xL / FITC-Bim BH3 peptide fluorescence polarization; inhibition, % at 10.9 µM; AID 2129;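 active means inhibition above the mean of all tested compounds plus 3 SD, cutoff set per campaign, cut at about 30% in these data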;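 further: 0% = DMSO wells and 100% = unlabeled Bim-BH3 peptide competitor; inhibitors lower millipolarization by displacing the labeled peptide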
Target sequence (Q07817 whole entry, looked up): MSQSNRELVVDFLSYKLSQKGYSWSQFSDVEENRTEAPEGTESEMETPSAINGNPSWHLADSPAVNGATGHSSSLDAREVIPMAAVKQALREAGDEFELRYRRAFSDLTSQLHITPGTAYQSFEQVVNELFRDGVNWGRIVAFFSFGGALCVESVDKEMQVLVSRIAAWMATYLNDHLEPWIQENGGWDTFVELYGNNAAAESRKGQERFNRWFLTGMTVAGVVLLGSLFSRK
MCL1-BIM inh: MCL1-BIM-BH3 interaction inhibition (human). Q07820. GST-MCL1 / FITC-Bim-BH3 fluorescence polarization. inhibition, % at 10.9 µM. hit rate 0.68% among 320,000;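 active means inhibition above the mean inhibition of all tested compounds plus 3 SD, set per campaign, cut at about 40% in these data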;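 further: 0% = DMSO wells and 100% = unlabeled Bim-BH3 peptide control; higher means more loss of mP so more displacement of Bim peptide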
Target sequence (Q07820 whole entry, looked up): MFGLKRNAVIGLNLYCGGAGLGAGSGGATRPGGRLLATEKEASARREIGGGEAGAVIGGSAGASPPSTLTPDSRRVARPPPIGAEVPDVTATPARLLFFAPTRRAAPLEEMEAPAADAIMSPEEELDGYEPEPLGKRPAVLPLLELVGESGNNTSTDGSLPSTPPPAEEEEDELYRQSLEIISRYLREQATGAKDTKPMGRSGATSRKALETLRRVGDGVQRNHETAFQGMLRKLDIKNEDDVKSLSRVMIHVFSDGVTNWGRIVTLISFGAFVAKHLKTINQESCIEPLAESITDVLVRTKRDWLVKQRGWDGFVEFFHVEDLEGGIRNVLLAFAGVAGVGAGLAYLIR
GLD-1 RNA inh: GLD-1-TGE RNA interaction inhibition (C. elegans); Q17339; purified GLD-1 + fluorescein TGE RNA, fluorescence polarization; inhibition, % at 5.96 µM; hit rate 0.44% among 320,000;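 active means percent inhibition above a per-plate cutoff, the plate mean of test compounds plus 3 SD, cut at about 30% in these data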;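 further: 0% = DMSO wells with GLD-1 and probe and 100% = wells lacking GLD-1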
Mcl-1 Bim block: human Bim-Mcl-1 interaction inhibition; Q07820; hit rate 0.1% among 190,000; inhibition, % at 10 µM; Bead-based flow cytometry, Bim peptide-Mcl-1 binding; in the data active means inhibition above about 40%;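 further: 0% = no compound tracer wells and 100% = peptide blocker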
Mcl1-Noxa inh: Mcl-1/Noxa interaction inhibition | Q07820 | TR-FRET Mcl-1/Noxa peptide binding, 2 h | inhibition, % at 21.7 µM | hit rate 1.5% among 220,000;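 active means compounds that cut the protein-peptide binding signal by more than 50% relative to plate controls in a single-dose test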;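 further: His-tagged Mcl-1 with rhodamine Noxa BH3 peptide and terbium anti-His antibody; 0% = Mcl-1 plus Noxa peptide wells and 100% = peptide-only wells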
Mcl1 Bid PPI: disrupts binding of human Mcl-1 to Bid peptide; AID 1021; hit rate 0.97% among 220,000; inhibition, % at 21.7 µM; Q07820; TR-FRET Mcl-1/Bid-Dy647 peptide binding, 1536-well;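 active means compounds that cut the binding signal by more than half at the single screening dose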;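 further: His-tagged Mcl-1 with europium anti-His antibody binding Bid BH3 peptide; 0% = Mcl-1 plus peptide wells and 100% = peptide-only wells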
* hit, by the source's call; · = not tested or not shown.

SMILES	BCLXL inh	MCL1-BIM inh	GLD-1 RNA inh	Mcl-1 Bim block	Mcl1-Noxa inh	Mcl1 Bid PPI
COC(=O)c1sc(-c2ccc(C(C)(C)C)cc2)cc1NC(=O)c1ccccc1C(=O)O	6	8	-1	·	51*	8
O=C(NCc1cccnc1)C1CCCCN1S(=O)(=O)c1ccc(F)cc1 (stereo unspecified)	6	3	1	-1	6	-4
O=C1C(Cl)=C(N2CCOCC2)C(=O)N1CCc1ccccc1	1	4	5	1	0	-43
Cc1nc(-c2ccccn2)sc1C(=O)Nc1ccc(F)cc1F	4	1	1	1	-1	-6
Cc1nc(-c2cccs2)ccc1C(=O)O	7	9	-5	5	8	-17
O=C(NC1CC1)c1cc(-c2ccco2)nc2ccccc12	·	·	·	·	105*	39
COc1ccc(/C=N/Nc2ncnc3c2[nH]c2ccccc23)c(OC)c1OC	-5	-9	0	-5	55*	49
COCCNC(=O)c1cc2c(=O)n3cccc(C)c3nc2n1C	1	-1	2	·	·	·
Cc1ccc(C2NC(=O)NC(O)(C(F)(F)F)C2C(=O)c2cccs2)o1 (stereo unspecified)	0	7	1	-2	0	-19
O=Cc1ccc(-c2nc3ccccc3s2)o1	-2	-13	0	2	-11	-19
O=C1OC(N2C(=O)CC[C@H]2C(=O)Nc2cccc(F)c2)c2ccccc21 (stereo partly specified)	6	6	-5	·	·	·
OC(CNC1CCCC1)COc1ccc(-c2ccccc2)cc1 (stereo unspecified)	6	1	8	0	11	-6
O=C(Nc1ccc(N2CCN(C(=O)c3ccccc3)CC2)cc1)c1ccc(Br)o1	1	-2	1	0	-3	-38
COc1cc(/C=N/NC(=O)c2cccnc2)ccc1OC(=O)c1ccc([N+](=O)[O-])cc1	-1	-1	4	1	58*	34
c1ccc2nc3ccccc3nc2c1	2	1	0	0	38	86*
NC(=O)CSc1nc2scc(-c3ccco3)c2c(=O)n1-c1ccccc1	11	20	1	0	55*	6
COCCn1c(=N)c(C(=O)NCc2ccco2)cc2c(=O)n3cc(C)ccc3nc21	72*	69*	56*	1	9	-29
C/C(CCc1ccccc1)=N\NC(=O)COc1ccccc1C	-8	8	11	0	-17	-10
Cc1ccccc1NC(=O)C1Cc2ccccc2C(=O)O1 (stereo unspecified)	0	-3	-7	1	-9	-9
Cc1ccc(-c2nc(Nc3ccc(N4CCOCC4)cc3)c3ccccc3n2)cc1	0	25	12	·	64*	-52
CCCCC1=CC2=C(c3ccco3)C(=O)C(C)(OC(=O)c3ccc(OC)cc3)C(=O)C2=CN1Cc1ccc(OC)cc1 (stereo unspecified)	·	·	·	·	17	-91
CC1(C)CC(=O)C2=C(C1)Nc1ccccc1N1C(=O)c3ccccc3C21 (stereo unspecified)	-1	-7	4	-1	-5	-27
C=CCN1C(=O)/C(=C2/Sc3ccccc3N2CCCS(=O)(=O)O)SC1=S	16	35	-2	0	71*	-10
CCN(CC)CCNC(=O)c1ccc(CS(=O)(=O)c2ccc(Br)cc2)o1	-4	0	1	-2	9	58*
O=C(COC(=O)C1CC(=O)N(c2ccc3c(c2)OCCO3)C1)NC1CCCc2ccccc21 (stereo unspecified)	2	4	7	-1	7	-35
SMILES	BCLXL inh	MCL1-BIM inh	GLD-1 RNA inh	Mcl-1 Bim block	Mcl1-Noxa inh	Mcl1 Bid PPI
CC1=N/C(=C\c2ccc([N+](=O)[O-])cc2)C(=O)N1c1ccc(Cl)cc1	2	-3	0	-3	-4	-19
O=C(CCN1C(=O)/C(=C/c2ccc(Cl)cc2)SC1=S)Nc1cccc(C(=O)O)c1	3	1	-4	·	·	·
Cc1cccc2nc(CSc3nc4ccc([N+](=O)[O-])cc4[nH]3)c(Br)n12	-12	-5	-3	-4	60*	-41
C=C(C)C(=O)Nc1cccc(C2=NOC3(C2)C[C@@H](C(N)=O)N(C(=O)c2cc([N+](=O)[O-])cc([N+](=O)[O-])c2C)C3)c1 (stereo partly specified)	-6	-9	4	·	74*	-47
Cn1c(N)c(C#N)c2c(c1=S)CSC(C)(C)C2	16	13	8	3	20	-59
CCC1Cc2c(nc(N)c3c(N)nc(N4CCOCC4)c(C#N)c23)O1 (stereo unspecified)	6	0	6	3	7	-19
CC(=O)OCCn1c2nc(=O)[nH]c(=O)c-2nc2cc(C)c(C)cc21	·	·	·	·	14	96*
Nc1c(C(=O)Nc2nc3ccccc3s2)sc2nc(-c3cccs3)ccc12	25	-2	-5	4	97*	92*
CCNC(=O)CN(c1ccc(Cl)cc1)S(=O)(=O)c1ccccc1	9	12	-1	-1	18	8
O=C(CN1CCCc2ccccc21)NCc1ccc2c(c1)OCO2	47*	52*	-51	-3	11	-23
Cc1ccc(-c2nc(Nc3ccc(O)cc3)c3ccccc3n2)cc1	2	5	-6	·	·	·
COCCN1C(=O)C(=O)/C(=C(/O)c2ccc(S(=O)(=O)N3CCOCC3)cc2)C1c1cccc(Cl)c1 (stereo unspecified)	0	-3	2	·	40	66*
Cc1ccc2cc3c(N)c(C(=O)N4CC(=O)Nc5ccccc54)sc3nc2c1	-6	-19	-12	0	58*	8
CCc1nnc(NC(=O)c2sc3nc4c(cc3c2N)CCCCCC4)s1	3	-5	4	-4	53*	42
Nn1c(SCC(=O)NC(=O)NCc2ccco2)nnc1-c1ccc(OC(F)F)cc1	-12	4	-3	-4	96*	18
CC1C(c2ccccc2)N(C)CCC12NC(=O)NC2=O (stereo unspecified)	-3	6	1	0	-17	88*
O=C(Nc1cccc(S(=O)(=O)Nc2ccc(SC(F)F)cc2)c1)C1CCC1	·	·	-4	·	·	·
O=C1c2cccc3c(N4CCCCC4)ccc(c23)C(=O)N1CCO	49*	27	-3	0	-35	-7
Cc1ccc(NC(=O)c2ccc(Cl)c(N3C(=O)C=CC3=O)c2)cc1	13	16	6	-8	57*	29
O=C(c1cc(F)ccc1F)C1CCCN(C(=O)c2ccc(F)cc2Cl)C1 (stereo unspecified)	2	1	9	-2	10	-19
CC1Cc2nc(SCC(=O)NCC3CCCO3)n(-c3ccc(F)cc3)c(=O)c2S1 (stereo unspecified)	64*	-1	0	·	·	·
COc1ccc(-c2csc(Nc3ccc(S(N)(=O)=O)cc3)n2)cc1OC	4	6	6	1	51*	-30
CC1(C)CC(NC(=O)CC(c2ccccc2)c2ccccc2)CC(C)(C)N1	2	-3	-3	3	12	-12
